Data from PubChem BioAssay (NCATS).
Results filed as inconclusive are left out. The source made the active and inactive calls. Unless noted, calls follow the shape of the dose curve; as a rule, active = well fitted curve in the direction sought with a large enough effect; inconclusive = small, poorly fitted or top-dose-only effect, or another doubt; inactive = no such curve, though single readings can be large; an effect the other way counts as inactive or inconclusive.

Experiments:
[1] = biological target: Phosphoglycerate kinase, glycosomal (Trypanosoma brucei brucei) (UniProt P07378); experiment: qHTS Validation Assay to Find Inhibitors of Phosphoglycerate Kinase (AID 504547)
Summary of the method: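 Inhibition of the enzyme is judged by a Kinase-Glo Plus luminescent signal following a one-hour incubation at room temperature. Because 1,3-BPG is unstable, it is made in situ by GAPDH at 100nM final; no-PGK wells define the baseline.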

[2] = biological target: phosphoglycerate mutase (Leishmania major) (UniProt Q4Q090); experiment: qHTS Validation Assay to Find Inhibitors of Phosphoglycerate Mutase (AID 504548); also: series mostly up to about 58 µM
Summary of the method: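 Lm PGAM 1.25nM final; 100 mM TEA pH 7.6, 5 mM MgCl2, 0.01% Tween-20; 45 min RT; Kinase-GloPlus, 10 min; end-point luminescence. Enzyme-free wells as negative controls.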

[3] = qHTS for Inhibitors of ATXN expression: Validation of Cytotoxic Assay (AID 588349)
Summary of the method: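 HEK293 cells were dosed with titrated compounds for 72 hr at 37 degrees C. Viability was read by CellTiter Glo luminescence, with intracellular ATP as the marker of cell survival.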

[4] = qHTS for Inhibitors of ATXN expression: Validation (AID 588378); also: series mostly up to about 57 µM; nearly all actives have a fitted effect of over 75% in size
Summary of the method: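 Luminescence from an ATXN2-FFLuc reporter in HEK293 cells served as read-out after 24 h compound treatment at 37 degrees C; CellTiter-Fluor fluorescence was recorded first to assess viability.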

[5] = biological target: Glutaminase kidney isoform, mitochondrial (Homo sapiens) (UniProt O94925); experiment: qHTS for Inhibitors of Glutaminase (GLS): LOPAC Validation (AID 624146);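 also: glutamate product detected by oxidase and peroxidase coupled Amplex red fluorescence gain; series mostly up to about 46 µM; nearly all actives have a fitted effect of over 60% in size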
Summary of the method: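 Human kidney-isoform GLS in 45 mM KH2PO4 pH 8.2, 0.02% Tween-20, with compound, started with 1mM L-Glutamine (added stock). Glutamate oxidase/HRP/Amplex red coupled fluorescence read at start and after 30 min at RT.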

[6] = qHTS of Trypanosoma Brucei Inhibitors: LOPAC Validation (AID 624147)
Summary of the method: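 ADP (130 uM final) triggers the TbPYK reaction after compound addition; incubation is 45 min at room temperature. Kinase-Glo Plus is then added and luminescence imaged. Normalized data are fitted to concentration-effect curves.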

[7] = biological target: Glucagon-like peptide 1 receptor (Homo sapiens) (UniProt P43220); experiment: qHTS of GLP-1 Receptor Agonists: LOPAC Validation (AID 624148);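 also: luminescence from a luciferase reporter switched on by cAMP; higher luminescence signal means agonism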
Summary of the method: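 Agonism scored as increased luciferase luminescence driven by cAMP in HEK293 clones carrying GLP-1R. Cells settled 12 hours, received compound for 4-6 hr at 37 deg C, 5% CO2, and were read after 12 min detection reagent at RT.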

[8] = qHTS of Nrf2 Activators: LOPAC Validation (AID 624149)
Summary of the method: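 AREc32 cells carrying an ARE-driven firefly luciferase were grown overnight in OPTI-MEM with 5% FBS, then exposed to compounds for 24 hr at 37 deg C. Luciferase signal was read after 30 min with Steady-Glo at RT.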

[9] = HTS Assay for Allosteric Antagonists of the Human D2 Dopamine Receptor: Hit Validation in HTRF (AID 624455);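 also: stable D1 dopamine receptor cell line scored for blocking the D1 response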
Summary of the method: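 Hits were examined in an HTRF assay using cells stably expressing the D1 dopamine receptor, scoring inhibition of the D1-mediated response. The preceding primary screen tracked calcium flux after an EC80 dopamine addition in force-coupled, inducible Hek293 Trex D2 cells.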

[10] = biological target: Arylsulfatase A (Homo sapiens) (UniProt P15289); experiment: qHTS screen for enhancers of Arylsulfatase A (ASA1): LOPAC Validation Assay (AID 720538)
Summary of the method: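 SV40-transformed skin fibroblasts from an MLD patient (ASA-I179S) were treated with compounds for 48h at 37 degree C, then lysed with 0.5mM pNCS final substrate for 14h at room temperature; NaOH stop, fluorescence read (Ex=525 nm; Em=598 nm).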

[11] = qHTS for compounds that reverse cellular toxicity of Amyloid beta (A-beta) peptide in yeast: LOPAC Validation Assay (AID 720559)
Summary of the method: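 Yeast cells expressing toxic A-beta were combined with pinned compounds in growth medium and incubated 48 hr at 30 C. Growth was read as absorbance at 600 nm and normalized to DMSO and to an equimolar FeCl3/clioquinol positive control.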

[12] = qHTS for Activators of Parkin Expression: LOPAC Validation Assay (NLuc Reporter) (AID 720572)
Summary of the method: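 Parkin promoter-driven FLuc/NLuc neuronal reporter cells; 24 h plating, 7-pt dose response, 24 h at 37 C/5% CO2; FLuc then NanoLuc reagent, 10 min each, luminescence; DMSO/positive control normalized.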

[13] = qHTS for Activators of Parkin Expression: LOPAC Validation Assay (FLuc Reporter) (AID 720573)
Summary of the method: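 Neuronal cell line stably carrying FLuc/NLuc coincidence reporter under Parkin promoter; cells plated 24 h, then compounds added in 7-point dose response for 24 h at 37 C. FLuc luminescence read; normalized to DMSO and positive control (100%).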

[14] = biological target: T1, Hexokinase-4 (Homo sapiens) + Glucokinase regulatory protein (Homo sapiens) (UniProt P35557+Q14397); experiment: qHTS assay for inhibitors of recombinant human GCK-GKRP interaction: Diaphorase-coupled assay (AID 743205)
Summary of the method: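 GST-GCK (10 nM) with FLAG-GKRP (10 nM), 5 mM glucose and 0.4 mM ATP in pH 7.6 Hepes; compounds preincubated 20 min with substrate. G6PDH/diaphorase coupling converts resazurin to resorufin, read kinetically (ex 525/em 590 nm) for 30 min.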

[15] = biological target: T1, Hexokinase-4 (Homo sapiens) + Glucokinase regulatory protein (Homo sapiens); experiment: qHTS assay for inhibitors of recombinant human GCK-GKRP interaction: ADP-Glo assay (AID 743206)
Summary of the method: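 GST-GCK and FLAG-GKRP (15 nM each in the dispensed mix, with 2 uM S6P) react with 0.4 mM ATP and 5 mM glucose (final) in Hepes pH 7.6 for 60 min at room temperature. ADP is measured by ADP-Glo luminescence.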

[16] = Natriuretic polypeptide receptor (hNpr1) antagonism - Pilot counterscreen GloSensor control cell line (AID 1347045; calls by dose curve; also: series mostly up to about 38 µM)
Summary of the method: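 HEK293 cells carrying the GloSensor cGMP sensor (GIP/pGS-40F) were loaded with 2% GloSensor reagent for 2 h, exposed to compounds for 30 min, and then stimulated with 50 uM sodium nitroprusside for 20 min at room temperature.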

[17] = biological target: Atrial natriuretic peptide receptor 1 (Homo sapiens) (UniProt P16066); experiment: Natriuretic polypeptide receptor (hNpr1) antagonism - Pilot screen (AID 1347049; calls by dose curve;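 also: agonist-evoked cGMP luminescence read 20 min after hNppA addition; series mostly up to about 58 µM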)
Summary of the method: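 Readout is cGMP-driven firefly luciferase luminescence in HEK293 cells carrying hNpr1 and a PDE5-domain GloSensor, read before and 20 min after 0.1 nM hNppA stimulation. Cells had 2% substrate reagent for 2 h and test compound for 30 min.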

[18] = biological target: Atrial natriuretic peptide receptor 2 (Homo sapiens) (UniProt P20594); experiment: Natriuretic polypeptide receptor (hNpr2) antagonism - Pilot subtype selectivity assay (AID 1347050; calls by dose curve)
Summary of the method: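 Pilot selectivity screen against hNpr2: HEK293 cGMP-sensor cells are treated with LOPAC1280 compounds, then with hNppC peptide at 1 nM final. The cGMP-driven luminescence change over 20 min at room temperature is the read-out.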

[19] = biological target: T2, Tyrosine-protein phosphatase non-receptor type substrate 1 (Homo sapiens) + Leukocyte surface antigen CD47 (Homo sapiens) (UniProt P78324+Q08722); experiment: CD47-SIRPalpha protein protein interaction - LANCE assay qHTS validation (AID 1347057; active = well fitted curve in the direction sought with a large enough effect in the signal ratio, with a control signal flat, not every such curve was filed as active; the % refers to the signal ratio; also: series mostly up to about 38 µM)
Summary of the method: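 First, His-tagged CD47 and Eu-labelled anti-His antibody met the compound for 30 min; next, site-specifically biotinylated SIRPalpha was added for 30 min; finally streptavidin-APC was added before reading the TR-FRET ratio.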

[20] = biological target: T2, Tyrosine-protein phosphatase non-receptor type substrate 1 (Homo sapiens) + Leukocyte surface antigen CD47 (Homo sapiens); experiment: CD47-SIRPalpha protein protein interaction - HTRF assay qHTS validation (AID 1347058; active = well fitted curve in the direction sought with a large enough effect in the signal ratio, not every such curve was filed as active; the % refers to the signal ratio;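 also: recombinant soluble extracellular CD47 with His tag and biotinylated SIRPalpha domains; series mostly up to about 38 µM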)
Summary of the method: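 TR-FRET read (Ch1/Ch2 ratio) of soluble extracellular CD47 and Avi-biotinylated SIRPalpha domains in PBS pH 7.4 with 0.05% IGEPAL; 7-point compound titration. Sequential 30 min room-temperature steps; non-biotinylated SIRPalpha as control inhibitor.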

[21] = biological target: T2, Tyrosine-protein phosphatase non-receptor type substrate 1 (Homo sapiens) + Leukocyte surface antigen CD47 (Homo sapiens); experiment: CD47-SIRPalpha protein protein interaction - Alpha assay qHTS validation (AID 1347059);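 also: bead proximity luminescence from CD47 binding SIRPalpha after compound preincubation with SIRPalpha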
Summary of the method: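 Binding is measured by AlphaScreen proximity: Ni-NTA acceptor beads capture His-CD47, streptavidin donor beads capture biotin-SIRPalpha. Each of three additions (SIRPalpha with compound, CD47, beads) incubates 30 min at room temperature protected from light.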

[22] = biological target: Parathyroid hormone/parathyroid hormone-related peptide receptor (Homo sapiens) (UniProt Q03431); experiment: qHTS for PTHR1 Agonists: Optimization Screen against the NCGC LOPAC library (AID 1347079);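 also: GloSensor cAMP luminescence in HEK-293 GP2 cells expressing human PTHR1 with IBMX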
Summary of the method: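 Compounds were tested across a qHTS titration. PTHR1-expressing GP2 cells report cAMP rises via GloSensor luminescence after 1 hr compound exposure at 37C with IBMX present.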

[23] = test system: Zika virus NS2B-NS3 protease (unlinked); experiment: Optimization of GU AMC qHTS for Zika virus inhibitors: Unlinked NS2B-NS3 protease assay (AID 1347151); also: series mostly up to about 52 µM; nearly all actives have a fitted effect of over 80% in size
Summary of the method: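 Noncovalent complex of NS2B hydrophilic domain and NS3 protease domain, 25 nM final, in 10 mM Tris-HCl pH 8.0, 0.01% Tween 20. AMC fluorescence change over 15 min at room temperature was fitted to a 4-parameter Hill equation.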

[24] = biological target: Lysine-specific demethylase 5B (Homo sapiens) (UniProt Q9UGL1); experiment: Optimization screen for KDM5B Histone Demethylases FDH coupled qHTS against the LOPAC library (AID 1347166)
Summary of the method: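 KDM5BDeltaAP (200nM final) preincubated 10 min with compound, then 12.5uM H3K4Me3, 25uM a-ketoglutarate, ascorbate, Fe(II), NAD+ and FDH added; 50mM HEPES pH 7.5, 0.01% Tween-20. NADH fluorescence (340/450 nm) change over 30 min, room temperature.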

[25] = qHTS to identify inhibitors of the type 1 interferon - major histocompatibility complex class I in skeletal muscle: primary screen against the NCATS LOPAC collection (AID 1347405);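 also: lytic HiBiT luminescence reporting HLA-B protein level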
Summary of the method: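 Immortalized human C25cl48 myoblasts with HiBiT knocked into endogenous HLA-B*08:01 were stimulated with 4.0 ng/ml IFN-beta and given compounds in a 7-point, 1:4.3 titration from 46 uM final; after 24 hrs, lytic HiBiT luminescence was read.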

[26] = qHTS for inhibitors of adenylyl cyclases using a fission yeast platform: a pilot screen against the NCATS LOPAC library (AID 1347410)
Summary of the method: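 S. pombe CHP2027 (AC9-GNAS-PDE4D2) carrying a PKA-repressed fbp1-GFP reporter was exposed to LOPAC compounds (final up to 57 µM) for 18 h at 30C in the dark, in EMM with histidine, lysine and uracil; GFP gain-of-signal read by laser scanning cytometry.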

[27] = Validation qHTS assay for inhibitors of Activation Induced Cytidine Deaminase (AID): UDG Counterscreen signal (AID 1347427)
Summary of the method: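 Counterscreen read of UDG activity (2 U/mL, 4/3x) in the FRET deamination format with AID (1 uM, 4/3x), DJC20/DJC23 substrates (250 nM, 4x), 4 h at room temperature. NaOH stop, fluorescence at 560 ex/665 em.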

[28] = biological target: Single-stranded DNA cytosine deaminase (Homo sapiens) (UniProt Q9GZX7); experiment: Validation qHTS assay for inhibitors of Activation Induced Cytidine Deaminase (AID): AID signal (AID 1347429)
Summary of the method: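 AID and UDG were combined and compounds added at final up to 114 uM, then DJC20/DJC23 FRET substrate was added for 4 hr at room temperature. NaOH was then added for 30 min before fluorescence was read at 540/590 nm.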

[29] = biological target: Calcium and integrin-binding protein 1 (Homo sapiens) (UniProt Q99828); experiment: Validation qHTS for Identification of Calcium Integrin Binding protein 1 (CIB1) Competitor (AID 1508618)
Summary of the method: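 CIB1-GST (1 uM final) in 5 mM HEPES pH 7.4, 125 mM NaCl, 5 mM CaCl2, 0.01% Tween20 was preincubated 15 min at room temperature with compound (up to 114 uM), then FITC-alphaIIb peptide (100 nM) added for 15 min; fluorescence polarization read.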

Papain (Carica papaya) = Papain (Carica papaya) (UniProt P00784); experiment: Primary qHTS assay for inhibitors of the protease papain (AID 1645873);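 also: papain turnover of Z-FR-AMC read as the AMC fluorescence gain over 10 min; series mostly up to about 50 µM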
[30] = biological target: Metallo-beta-lactamase type 2 (Klebsiella pneumoniae) (UniProt C7C422); experiment: qHTS to identify inhibitors of the New Delhi Metallo-beta-lactamase (NDM): assay validation screen against the NCATS LOPAC Collection (AID 1794843);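 also: nitrocefin turnover by NDM-1 measured as 485 nm absorbance at plateau; series mostly up to about 38 µM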
Summary of the method: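 NDM-1 at 2 nM final in 50 mM HEPES pH 7.0 with 1 uM ZnSO4 and 0.01% Tween20 was preincubated with library compounds in DMSO. Nitrocefin (50 uM stock) was then added, and absorbance at 485 nm was read at the kinetic plateau.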

[31] = biological target: Phospholipid hydroperoxide glutathione peroxidase GPX4 (Homo sapiens) (UniProt P36969); experiment: Primary qHTS Assay for Inhibitors of Recombinant Selenoprotein Glutathione Peroxidase 4 (GPX4) (AID 1845192); conditions: outcome: dose series up to 50 µM unless noted; also: nearly all actives have a fitted effect of over 65% in size
Summary of the method: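 NADPH consumption, followed by fluorescence at 340/450 nm between 0 and 15 min, reports GPX4 activity via coupled glutathione reductase (100 nM). Enzyme 200 nM was pre-exposed to compound 30 min; 0.5 mM cumene hydroperoxide and 1 mM GSH served as substrates.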

Measured: Potency

T2 sequence (P78324 whole entry, looked up): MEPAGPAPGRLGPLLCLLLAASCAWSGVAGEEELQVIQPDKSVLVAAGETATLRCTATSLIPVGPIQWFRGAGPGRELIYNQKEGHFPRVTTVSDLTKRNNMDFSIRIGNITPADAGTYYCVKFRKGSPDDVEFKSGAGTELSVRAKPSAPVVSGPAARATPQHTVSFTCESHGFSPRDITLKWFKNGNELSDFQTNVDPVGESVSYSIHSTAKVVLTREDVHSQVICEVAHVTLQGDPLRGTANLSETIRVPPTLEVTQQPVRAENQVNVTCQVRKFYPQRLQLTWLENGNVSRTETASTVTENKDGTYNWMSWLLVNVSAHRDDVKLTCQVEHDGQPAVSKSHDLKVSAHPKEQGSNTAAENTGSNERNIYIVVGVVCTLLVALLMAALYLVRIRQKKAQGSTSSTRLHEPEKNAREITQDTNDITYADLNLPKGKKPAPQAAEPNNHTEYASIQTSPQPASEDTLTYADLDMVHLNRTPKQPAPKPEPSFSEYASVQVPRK
T2 sequence (Q08722 whole entry, looked up): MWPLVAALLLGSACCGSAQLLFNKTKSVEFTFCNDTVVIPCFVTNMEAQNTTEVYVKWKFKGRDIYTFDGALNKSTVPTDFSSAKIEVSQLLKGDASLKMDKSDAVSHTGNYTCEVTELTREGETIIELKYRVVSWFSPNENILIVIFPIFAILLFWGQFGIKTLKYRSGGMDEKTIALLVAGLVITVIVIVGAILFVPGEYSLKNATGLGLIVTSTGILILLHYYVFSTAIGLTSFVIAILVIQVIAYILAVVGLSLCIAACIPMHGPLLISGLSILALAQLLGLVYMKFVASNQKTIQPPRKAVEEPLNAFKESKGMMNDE
T1 sequence (P35557 whole entry, looked up): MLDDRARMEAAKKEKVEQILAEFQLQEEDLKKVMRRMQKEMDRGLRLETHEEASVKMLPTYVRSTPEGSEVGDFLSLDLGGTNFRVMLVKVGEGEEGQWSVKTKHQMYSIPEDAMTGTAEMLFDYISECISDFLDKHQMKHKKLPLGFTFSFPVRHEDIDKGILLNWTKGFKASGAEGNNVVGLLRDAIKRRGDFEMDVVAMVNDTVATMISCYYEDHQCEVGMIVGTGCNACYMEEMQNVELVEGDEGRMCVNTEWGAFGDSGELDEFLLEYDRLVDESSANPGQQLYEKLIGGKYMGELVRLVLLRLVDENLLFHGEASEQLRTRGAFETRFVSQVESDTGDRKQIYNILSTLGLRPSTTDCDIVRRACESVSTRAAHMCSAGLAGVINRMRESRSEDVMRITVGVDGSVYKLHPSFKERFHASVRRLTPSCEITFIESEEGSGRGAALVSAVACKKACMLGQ
T1 sequence (Q14397 whole entry, looked up): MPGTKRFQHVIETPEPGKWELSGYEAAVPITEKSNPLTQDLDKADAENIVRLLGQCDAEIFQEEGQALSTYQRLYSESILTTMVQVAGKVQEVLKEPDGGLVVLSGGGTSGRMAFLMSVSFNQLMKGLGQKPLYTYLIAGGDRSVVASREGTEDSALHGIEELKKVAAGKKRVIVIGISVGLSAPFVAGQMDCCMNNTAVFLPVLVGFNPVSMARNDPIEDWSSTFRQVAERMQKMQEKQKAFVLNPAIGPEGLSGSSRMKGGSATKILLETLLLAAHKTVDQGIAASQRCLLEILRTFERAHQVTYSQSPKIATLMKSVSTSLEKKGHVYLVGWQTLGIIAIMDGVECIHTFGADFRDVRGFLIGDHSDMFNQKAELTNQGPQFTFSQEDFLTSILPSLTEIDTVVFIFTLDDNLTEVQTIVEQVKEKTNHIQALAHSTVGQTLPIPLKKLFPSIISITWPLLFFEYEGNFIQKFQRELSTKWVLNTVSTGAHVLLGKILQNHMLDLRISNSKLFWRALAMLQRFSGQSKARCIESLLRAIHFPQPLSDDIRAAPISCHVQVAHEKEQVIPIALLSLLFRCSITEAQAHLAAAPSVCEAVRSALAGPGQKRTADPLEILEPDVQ
Chain of Lysine-specific demethylase 5B (Homo sapiens) (Q9UGL1 whole entry, looked up): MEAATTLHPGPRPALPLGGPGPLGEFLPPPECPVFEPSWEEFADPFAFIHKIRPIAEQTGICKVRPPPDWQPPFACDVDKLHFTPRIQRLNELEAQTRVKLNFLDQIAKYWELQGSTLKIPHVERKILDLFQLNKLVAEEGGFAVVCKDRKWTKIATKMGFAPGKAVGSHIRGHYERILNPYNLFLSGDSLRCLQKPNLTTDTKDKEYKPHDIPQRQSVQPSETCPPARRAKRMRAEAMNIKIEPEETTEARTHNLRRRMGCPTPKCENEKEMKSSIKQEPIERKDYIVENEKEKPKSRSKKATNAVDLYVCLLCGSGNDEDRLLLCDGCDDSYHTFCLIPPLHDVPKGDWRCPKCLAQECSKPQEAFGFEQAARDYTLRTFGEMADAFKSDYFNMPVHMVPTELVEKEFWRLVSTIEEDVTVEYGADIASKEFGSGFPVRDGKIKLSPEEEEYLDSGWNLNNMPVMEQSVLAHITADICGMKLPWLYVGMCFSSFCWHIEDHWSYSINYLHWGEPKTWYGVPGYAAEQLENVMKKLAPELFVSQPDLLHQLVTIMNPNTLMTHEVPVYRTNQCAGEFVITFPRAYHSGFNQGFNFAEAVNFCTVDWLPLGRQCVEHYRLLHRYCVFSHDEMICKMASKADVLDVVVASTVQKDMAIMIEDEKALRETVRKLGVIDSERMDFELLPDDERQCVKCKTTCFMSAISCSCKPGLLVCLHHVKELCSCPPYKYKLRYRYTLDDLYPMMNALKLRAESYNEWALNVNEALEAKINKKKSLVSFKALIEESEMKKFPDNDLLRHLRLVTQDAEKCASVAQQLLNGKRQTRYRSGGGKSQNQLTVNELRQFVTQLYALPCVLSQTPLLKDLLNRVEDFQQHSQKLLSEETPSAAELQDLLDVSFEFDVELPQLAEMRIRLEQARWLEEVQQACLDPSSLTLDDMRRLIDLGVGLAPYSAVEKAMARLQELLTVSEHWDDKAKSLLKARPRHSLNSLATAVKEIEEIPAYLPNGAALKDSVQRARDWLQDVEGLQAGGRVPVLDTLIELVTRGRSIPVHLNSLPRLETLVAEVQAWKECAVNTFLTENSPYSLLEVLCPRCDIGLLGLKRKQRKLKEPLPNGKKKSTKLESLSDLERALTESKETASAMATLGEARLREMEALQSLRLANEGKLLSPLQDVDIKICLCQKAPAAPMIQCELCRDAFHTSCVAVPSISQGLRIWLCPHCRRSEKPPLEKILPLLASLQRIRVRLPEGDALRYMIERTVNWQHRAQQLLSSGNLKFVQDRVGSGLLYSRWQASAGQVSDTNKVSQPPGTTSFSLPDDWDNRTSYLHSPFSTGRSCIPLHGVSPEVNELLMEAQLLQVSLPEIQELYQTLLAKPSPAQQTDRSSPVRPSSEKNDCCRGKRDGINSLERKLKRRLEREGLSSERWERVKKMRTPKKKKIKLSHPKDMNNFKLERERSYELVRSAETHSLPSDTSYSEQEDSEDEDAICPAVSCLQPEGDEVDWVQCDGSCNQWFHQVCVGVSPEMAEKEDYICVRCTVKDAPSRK
Chain of Calcium and integrin-binding protein 1 (Homo sapiens) (Q99828 whole entry, looked up): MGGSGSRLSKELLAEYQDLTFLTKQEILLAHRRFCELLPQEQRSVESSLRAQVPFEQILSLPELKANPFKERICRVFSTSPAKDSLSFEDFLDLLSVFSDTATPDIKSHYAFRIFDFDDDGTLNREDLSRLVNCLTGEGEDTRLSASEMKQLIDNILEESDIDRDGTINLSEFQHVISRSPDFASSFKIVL
Chain of Metallo-beta-lactamase type 2 (Klebsiella pneumoniae) (C7C422 whole entry, looked up): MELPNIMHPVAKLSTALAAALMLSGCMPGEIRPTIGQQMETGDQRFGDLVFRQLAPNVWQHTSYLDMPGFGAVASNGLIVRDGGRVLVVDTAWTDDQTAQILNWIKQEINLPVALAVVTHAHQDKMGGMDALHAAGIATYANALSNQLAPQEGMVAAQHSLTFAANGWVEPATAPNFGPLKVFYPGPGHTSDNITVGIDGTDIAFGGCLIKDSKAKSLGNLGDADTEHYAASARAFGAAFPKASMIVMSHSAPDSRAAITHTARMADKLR
Chain of Parathyroid hormone/parathyroid hormone-related peptide receptor (Homo sapiens) (Q03431 whole entry, looked up): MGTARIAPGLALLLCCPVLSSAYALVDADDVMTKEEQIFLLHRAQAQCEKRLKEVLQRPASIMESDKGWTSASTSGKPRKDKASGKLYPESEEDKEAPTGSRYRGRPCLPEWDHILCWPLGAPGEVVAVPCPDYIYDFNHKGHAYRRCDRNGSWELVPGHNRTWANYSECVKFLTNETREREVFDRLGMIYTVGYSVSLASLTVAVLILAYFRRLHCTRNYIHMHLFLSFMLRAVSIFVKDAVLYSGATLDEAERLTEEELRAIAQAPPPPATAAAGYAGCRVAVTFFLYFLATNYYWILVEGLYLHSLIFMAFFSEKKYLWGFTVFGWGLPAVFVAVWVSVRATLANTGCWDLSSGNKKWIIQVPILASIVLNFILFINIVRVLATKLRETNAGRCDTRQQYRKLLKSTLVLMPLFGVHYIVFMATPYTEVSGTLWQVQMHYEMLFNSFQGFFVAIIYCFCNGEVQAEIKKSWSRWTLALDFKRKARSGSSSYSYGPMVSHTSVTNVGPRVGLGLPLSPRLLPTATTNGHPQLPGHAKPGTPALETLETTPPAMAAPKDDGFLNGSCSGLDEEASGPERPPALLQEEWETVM
Chain of Arylsulfatase A (Homo sapiens) (P15289 whole entry, looked up): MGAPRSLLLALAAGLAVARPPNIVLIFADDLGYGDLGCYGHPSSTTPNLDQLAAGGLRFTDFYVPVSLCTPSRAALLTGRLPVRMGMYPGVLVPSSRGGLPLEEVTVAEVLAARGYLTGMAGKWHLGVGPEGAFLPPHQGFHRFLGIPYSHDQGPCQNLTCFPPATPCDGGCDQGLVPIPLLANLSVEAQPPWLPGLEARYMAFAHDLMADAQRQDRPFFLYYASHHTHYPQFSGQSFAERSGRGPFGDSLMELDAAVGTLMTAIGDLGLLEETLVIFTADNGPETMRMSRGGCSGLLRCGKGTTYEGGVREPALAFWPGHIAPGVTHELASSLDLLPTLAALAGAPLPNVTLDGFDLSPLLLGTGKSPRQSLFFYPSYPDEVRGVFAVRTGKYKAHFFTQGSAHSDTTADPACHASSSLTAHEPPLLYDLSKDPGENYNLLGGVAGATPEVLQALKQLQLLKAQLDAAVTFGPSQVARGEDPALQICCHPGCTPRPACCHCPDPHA

CC[N+](CC)(CC)CC
inactive: all assays above
